TMEM16A act – activates or potentiates the mouse TMEM16A chloride channel; Q8BHY3; HEK293 TMEM16A/YFP-H148Q/I152L, iodide quench fluorescence; stronger effect = lower value; B-score at 10 µM; 0.3% of 340,000 active; AID 623877;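 active means fluorescence-ratio B-score plate-corrected deviation score at least 3 library SD below zero, with starting fluorescence score within 5 deviations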;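 further: channel opened by trigger with iodide after compound preincubation; score built on the fluorescence ratio of max minus min over baseline; more negative score means more quench and so TMEM16A activation or potentiation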
Target sequence (Q8BHY3 whole entry, looked up): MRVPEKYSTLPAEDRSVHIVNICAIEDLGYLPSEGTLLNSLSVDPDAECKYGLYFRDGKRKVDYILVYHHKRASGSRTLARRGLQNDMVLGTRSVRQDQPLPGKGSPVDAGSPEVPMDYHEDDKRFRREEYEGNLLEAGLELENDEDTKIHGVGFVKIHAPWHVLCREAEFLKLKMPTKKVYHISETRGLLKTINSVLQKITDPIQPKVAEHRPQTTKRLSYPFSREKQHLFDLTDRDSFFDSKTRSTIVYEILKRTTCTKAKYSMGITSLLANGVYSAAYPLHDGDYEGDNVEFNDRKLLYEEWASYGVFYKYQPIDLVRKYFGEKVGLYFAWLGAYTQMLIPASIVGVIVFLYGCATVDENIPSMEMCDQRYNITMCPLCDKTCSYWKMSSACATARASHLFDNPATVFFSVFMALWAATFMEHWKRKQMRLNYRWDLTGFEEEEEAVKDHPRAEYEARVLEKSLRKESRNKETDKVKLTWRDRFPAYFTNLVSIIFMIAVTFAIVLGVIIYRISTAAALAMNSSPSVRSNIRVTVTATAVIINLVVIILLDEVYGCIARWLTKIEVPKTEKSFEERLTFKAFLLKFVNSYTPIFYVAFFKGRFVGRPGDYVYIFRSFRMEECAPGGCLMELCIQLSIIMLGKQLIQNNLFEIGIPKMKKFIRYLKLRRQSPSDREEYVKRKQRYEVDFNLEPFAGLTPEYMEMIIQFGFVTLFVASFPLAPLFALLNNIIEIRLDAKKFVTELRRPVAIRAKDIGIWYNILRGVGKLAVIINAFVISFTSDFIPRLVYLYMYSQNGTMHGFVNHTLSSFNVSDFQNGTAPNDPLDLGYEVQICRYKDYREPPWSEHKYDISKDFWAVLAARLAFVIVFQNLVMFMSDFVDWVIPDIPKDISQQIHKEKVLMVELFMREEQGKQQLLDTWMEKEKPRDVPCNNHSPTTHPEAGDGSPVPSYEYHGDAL
MPTP inh – blocks calcium-induced mitochondrial swelling; isolated mouse mitochondria, Ca2+ swelling absorbance, 30 min; inhibition, % at 10 µM; 1.4% of 360,000 active;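 active means inhibition of 50% or more, scaled per plate between neutral and stimulator controls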
GRIN3A LBD mod – modulates the human NR3A ligand-binding domain; NR3A LBD differential scanning fluorimetry, Tm shift; 0% = protein alone, 100% = glycine-bound protein; 2.5% of 340,000 active; AID 1259313; Tm shift relative to glycine control, % at 25 µM;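 active means melting temperature shift of at least 10% of the positive control shift, at one fixed dose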
CRFBP-R2 block – antagonists of CRF-binding protein/CRF-R2 receptor complex; 0.59% of 350,000 active; HEK293 CRF-R2/CRF-BP, CRF-induced calcium fluorescence; inhibition, % at 11.8 µM; AID 588475;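 active means inhibition of the ligand-induced calcium signal above about 50% at the single tested concentration, limit read from the data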
CRFBP-R2 agonist – CRF-BP/CRF-R2 complex agonism; HEK293 CRF-R2/CRF-BP, calcium dye fluorescence (FLIPR); percent of saturating CRF peptide response; 0.46% of 350,000 active; activation, % at 13.2 µM; AID 588473;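 active means activation of at least 50%, plus an integration ratio under a set limit after plate pattern correction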
ANO1 block – blocks the mouse calcium-activated chloride channel TMEM16A; HEK293 TMEM16A/YFP iodide influx fluorescence, ionomycin; normalized B-score (activity score, 25-100; higher = stronger inhibition) at 10 µM; 1.2% of 310,000 active; Q8BHY3; AID 588511;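 active means ratio plate-corrected score three or more library SD toward inhibition, starting fluorescence score within five deviations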;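 further: score derived from kinetic fluorescence span divided by baseline fluorescence per well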
Of the large screens only hits and unclear results are named; the others gave an inactive call. The list is not random: actives were taken first. Their share in the collection is about 5.1%.

CC(C)C[C@H](NC(=O)c1[nH]cnc1C(=O)Nc1ccc(CNC(=O)OC(C)(C)C)cc1)C(=O)OCc1ccccc1	GRIN3A LBD mod 36.2
O=C(NCCc1c[nH]c2ccccc12)c1cncc(Br)c1	none
COc1cccc(NC(=O)CN(C)C(=O)c2cn(-c3ccccc3)nc2-c2cccs2)c1	GRIN3A LBD mod 14.1
COc1ccc(Cl)cc1NC(=O)CNc1ccccc1CN(C)C1CCCCC1	none
CCN(CCO)Cc1csc2cccc(Br)c12	CRFBP-R2 block 83.5
COc1ccc(-n2cc3ccc([N+](=O)[O-])cc3n2)cc1	none
COc1ccc(CCNC(=O)C(=O)NCCC2CCCCN2S(=O)(=O)c2cccs2)cc1 (stereo not drawn)	none
O=C(Nc1ccc(-c2noc(-c3cccs3)n2)cc1)c1cccnc1	GRIN3A LBD mod 28.2
COc1ccccc1Nc1ncccc1C(=O)NCc1ccccc1	none
O=C1NC(NS(=O)(=O)c2ccccc2)(C(F)(F)F)C(=O)N1c1ccc(F)cc1 (stereo not drawn)	GRIN3A LBD mod 16.1
O=P(CCCCCCCCCP(=O)(c1ccccc1)c1ccccc1)(c1ccccc1)c1ccccc1	ANO1 block 100
O=C(NC(Cc1cn(Cc2ccccc2)cn1)C(=O)O)OCC1c2ccccc2-c2ccccc21 (stereo not drawn)	none (no result: TMEM16A act, GRIN3A LBD mod, CRFBP-R2 block, CRFBP-R2 agonist, ANO1 block)
O=C1CCCC2=C1C(c1ccccc1)C1C(=O)c3ccccc3C1=N2 (stereo not drawn)	none
O=C(NC(=S)Nc1ccccc1O)c1ccc(-c2ccc(Cl)cc2)o1	GRIN3A LBD mod 29.5
O=C(COc1ccc2ccccc2c1Br)NC(=S)Nc1cccc(CO)c1	GRIN3A LBD mod 34
CN(C)c1ccc2c(c1)OC(N)=C(C#N)C2c1cccc(F)c1 (stereo not drawn)	CRFBP-R2 agonist 79
COc1cc2c(cc1OC)/C(=C/C(=O)N1CCOCC1)NC(C)(C)C2	GRIN3A LBD mod 10.8 (no result: TMEM16A act, MPTP inh)
Cn1c(COc2cccc3ccccc23)nnc1SCC(=O)OC1CCCCC1	none
Cc1cccc(N(Cc2ccccc2)C(=O)c2cccc(S(=O)(=O)N3CC(C)OC(C)C3)c2)c1 (stereo not drawn)	none
CC(Oc1cccc(Cl)c1)C(=O)NNC(=O)c1cccnc1 (stereo not drawn)	CRFBP-R2 block 67.7 (no result: ANO1 block)
O=C1c2ccccc2-c2onc3ccc(N4CCCC4)c1c23	TMEM16A act -8.3, CRFBP-R2 agonist 83 (no result: ANO1 block)
Cc1c(C(=O)NCc2ccccc2C(F)(F)F)sc(=O)n1Cc1ccc2ccccc2c1	none (no result: TMEM16A act, GRIN3A LBD mod, CRFBP-R2 block, CRFBP-R2 agonist, ANO1 block)
Cc1ccc(C(=O)N2CCN(c3ncccn3)CC2)c(C)c1	none
COc1cccc(CN(C)C(=O)CN2C(=O)NC(c3ccccc3)(c3ccccc3)C2=O)c1	TMEM16A act -48 (no result: ANO1 block)
CCN(CC)Cc1c(C(=O)N/N=C/c2ccc(OCc3ccccc3C)cc2)nnn1-c1nonc1N	GRIN3A LBD mod 33
Cc1cc[n+](-c2[nH]c(=O)sc2/C=N/NC([S-])=Nc2ccccc2)cc1	TMEM16A act -5.05
CCc1ccc(C(C(=O)NC2CCCC2)N(C(=O)c2csnn2)C2CC2)cc1 (stereo not drawn)	none
CC(=O)Nc1ccc2nc3ccccc3nc2c1	CRFBP-R2 block 83.7
CC(NC(=O)COC(=O)C12CC3CC(CC(Br)(C3)C1)C2)c1ccccc1 (stereo not drawn)	CRFBP-R2 block 61.8 (no result: ANO1 block)
C[C@@H]1CN([C@@H](C)CO)C(=O)CCCn2nncc2CO[C@H]1CN(C)S(=O)(=O)c1cccc(C#N)c1	none (no result: TMEM16A act, GRIN3A LBD mod, ANO1 block)
N#CCCCSc1nnc(Cc2ccc3c(c2)OCO3)o1	GRIN3A LBD mod 12
c1ccc(N2[C@@H]3c4ccccc4C[C@H]2c2ccccc23)cc1	none (no result: TMEM16A act, GRIN3A LBD mod, CRFBP-R2 block, CRFBP-R2 agonist, ANO1 block)
CN(C)c1ccc(C(CN)c2c[nH]c3ccccc23)cc1 (stereo not drawn)	none
O=C(NC1CCCCC1)NS(=O)(=O)c1ccc2c(c1)CCC2	CRFBP-R2 block 63.0 (no result: ANO1 block)
O=C(O)c1cc(-c2ccc(-c3ccc(F)cc3)o2)nc2ccccc12	none
O=C(CC[C@H]1O[C@@H](n2ccc(=O)[nH]c2=O)[C@H](O)[C@@H]1O)NCc1ccccc1	none (no result: TMEM16A act, GRIN3A LBD mod, CRFBP-R2 block, CRFBP-R2 agonist, ANO1 block)
O=C(/C=C/c1ccccc1)NC(NC(=S)Nc1ccc(C(=O)O)cc1)C(Cl)(Cl)Cl (stereo not drawn)	GRIN3A LBD mod 13
FC(F)(F)c1cccc(CC2CN(Cc3ccccc3)Cc3ccccc3N2c2cc(Cl)cc(Cl)c2)c1 (stereo not drawn)	none (no result: TMEM16A act, GRIN3A LBD mod, ANO1 block)
CCN(CC(=O)NC1CCCC1)S(=O)(=O)c1ccc(C)cc1	none
COc1ccc(Cl)cc1C(=O)NC1CC(C)(C)NC(C)(C)C1	none (no result: TMEM16A act, GRIN3A LBD mod, ANO1 block)
COc1ccc(COC(=O)C2CCN(S(=O)(=O)c3ccc(C)cc3)CC2)cc1	none
Cc1c(Cl)cccc1NC(=S)NCCc1ccccn1	none
COc1ccc(NC(=O)CN(C)C(=O)CN2C(=O)NC3(CCCCC3)C2=O)cc1	none (no result: ANO1 block)
Oc1ccc(-c2nccc(-c3ccc(Cl)cc3Cl)n2)cc1	none
CCOc1ccc2nc(NC(=O)CSc3ccccc3)sc2c1	GRIN3A LBD mod 29.5
O=C(OCCN1C(=O)c2cccc3c(N4CCOCC4)ccc(c23)C1=O)c1ccc(Cl)cc1	CRFBP-R2 agonist 366.0
O=c1oc(-c2ccco2)nc2sc3c(c12)CCCC3	CRFBP-R2 block 51.6
COc1cccc(NC(=O)c2cccs2)c1	GRIN3A LBD mod 25.5
COc1cccc(N2CCN(CC(=O)Nc3nnc(-c4ccccc4)s3)CC2)c1	ANO1 block 25
CC(C)COc1ccc(C(=S)N2CCCC2)cc1	none
CCC(=O)N1CCC1(C)C(=O)Nc1ccc2scnc2c1 (stereo not drawn)	none (no result: TMEM16A act, GRIN3A LBD mod, CRFBP-R2 block, CRFBP-R2 agonist, ANO1 block)
Cc1cc(OCc2cc(C(=O)N3CCN(CC4CC4)CC3)no2)cc(C)c1Cl	none
c1ccc(-c2nnc(SCc3nnc(-c4cccs4)o3)o2)cc1	none
CSc1ccc(Cl)c(C(=O)OCC(=O)NC2CC2)c1	GRIN3A LBD mod 12
CCCCN1C(=O)C(=O)N(CC(=O)N2CCc3ccccc32)C1=O	none (no result: ANO1 block)
Cc1c(-c2c(C#N)c(N)nc3c2CCCCCC3)cnn1C	none
COc1ccccc1C(=O)Nc1ccc(Br)c2cccnc12	GRIN3A LBD mod 21
COc1cc([N+](=O)[O-])c2ncsc2c1	none
O=S(=O)(c1ccc(-c2n[nH]c(=S)o2)cc1)N1CCCC1	none
Cc1ccc(S(=O)(=O)/C(C#N)=C/c2c[nH]c3ccccc23)cc1	GRIN3A LBD mod 13
CCOC(=O)C1=C(C)N=C2SCCC(=O)N2[C@@H]1/C=C/c1ccccc1	none
